Assay [1] is described as follows: Identifying Small Molecule Inhibitors of Pancreatic Cancer Stem Cells (SN12C, Adherent) (AID 1259358; active = well fitted curve in the direction sought with a large enough effect; an effect the other way counts as inactive or inconclusive;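 note: cell survival measured after 48 h of compound exposure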; note: potency is the fitted concentration of half-maximal effect). An outline of the steps:
(§1)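 Pre-formed 14-day tumor spheroids or adherent cells dosed and incubated 48 h, 37C, 5% CO2. Viability assessed by CellTiter-Glo.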

Assay [2] can be described thus: Identifying Small Molecule Inhibitors of Pancreatic Cancer Stem Cells (SN12C, Spheroid) (AID 1259360; active = well fitted curve in the direction sought with a large enough effect; an effect the other way counts as inactive or inconclusive). An outline of the steps: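 Viability is scored by CellTiter-Glo luminescence 48 h after dosing, expressed as percent activity against vehicle and no-cell references. Spheroid formats rely on cells cultured 14 days in stem cell media beforehand.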
Assay [3] in a line: Identifying Small Molecule Inhibitors of Pancreatic Cancer Stem Cells (A278, Adherent) (AID 1259361; active = well fitted curve in the direction sought with a large enough effect; an effect the other way counts as inactive or inconclusive;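 note: viability read after 48 h compound exposure; nearly all actives have a fitted effect of over 35% in size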). An outline of the steps:
as §1

The nature of assay [4]: Natriuretic polypeptide receptor (hNpr1) antagonism - Pilot counterscreen GloSensor control cell line (AID 1347045). Note: potency is the fitted concentration of half-maximal effect. The method in brief:
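Cells were first seeded and incubated overnight at 37C, then loaded with 2% GloSensor substrate for 2 h. Compounds were added for 30 min at room temperature, followed by a baseline read, 50 uM SNP and a final read after 20 min.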
In general terms: The purpose of a counterscreen is to sort out artefacts and off-target activity.

Assay [5] has as its target Atrial natriuretic peptide receptor 1 (Homo sapiens) (UniProt P16066). The assay is described as follows: Natriuretic polypeptide receptor (hNpr1) antagonism - Pilot screen (AID 1347049).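 Note: HEK293 cells with hNpr1 and GloSensor cGMP luciferase stimulated by 0.1 nM hNppA; agonist-evoked cGMP luminescence read 20 min after hNppA addition.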 Note: potency is the fitted concentration of half-maximal effect. An outline of the steps: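 Receptor antagonism read as cGMP-dependent luminescence in hNpr1/pGS-40F HEK293 cells: pre-read after 30 min compound exposure, post-read 20 min after hNppA agonist at 0.1 nM final, all at room temperature, protected from light; A-71915 titration as control.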

Assay [6] can be described thus: Identifying Small Molecule Inhibitors of Pancreatic Cancer Stem Cells (Panc1, Spheroid) (AID 1259359; active = well fitted curve in the direction sought with a large enough effect; an effect the other way counts as inactive or inconclusive;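 note: potency is the fitted concentration of half-maximal effect; compound exposure lasted 48 h before reading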). Conditions: Panc1 spheroid cancer stem cell viability. The method in brief: (§2)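 Endpoint: ATP-based luminescence, 48 h drug exposure. Bortezomib at 9.2 uM final as full-kill control; DMSO vehicle as negative control; activity normalized between vehicle and cell-free wells.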

The nature of assay [7]: Identifying Small Molecule Inhibitors of Pancreatic Cancer Stem Cells (Panc1, Adherent) (AID 1259362; active = well fitted curve in the direction sought with a large enough effect; an effect the other way counts as inactive or inconclusive; note: potency is the fitted concentration of half-maximal effect). To be noted: viability. The method in brief:
as §2

A short description of assay [8]: P-glycoprotein substrates identified in KB-8-5-11 adenocarcinoma cell line, qHTS therapeutic library screen (AID 1346987; active = well fitted curve in the direction sought with a large enough effect; an effect the other way counts as inactive or inconclusive; note: series mostly up to about 44 µM; nearly all actives have a fitted effect of over 65% in size). An outline of the steps: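 Luminescence from CellTiter-Glo, read 5 min after addition, quantified survival of KB-8-5-11 (P-gp-overexpressing) cells exposed to compounds for 72 h. AC50 was derived from concentration-response curves.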

Records with an inconclusive call do not appear. Active and inactive are the calls of the source. Unless noted, calls come from the whole dose curve.

Chain of Atrial natriuretic peptide receptor 1 (Homo sapiens) (P16066 whole entry, looked up): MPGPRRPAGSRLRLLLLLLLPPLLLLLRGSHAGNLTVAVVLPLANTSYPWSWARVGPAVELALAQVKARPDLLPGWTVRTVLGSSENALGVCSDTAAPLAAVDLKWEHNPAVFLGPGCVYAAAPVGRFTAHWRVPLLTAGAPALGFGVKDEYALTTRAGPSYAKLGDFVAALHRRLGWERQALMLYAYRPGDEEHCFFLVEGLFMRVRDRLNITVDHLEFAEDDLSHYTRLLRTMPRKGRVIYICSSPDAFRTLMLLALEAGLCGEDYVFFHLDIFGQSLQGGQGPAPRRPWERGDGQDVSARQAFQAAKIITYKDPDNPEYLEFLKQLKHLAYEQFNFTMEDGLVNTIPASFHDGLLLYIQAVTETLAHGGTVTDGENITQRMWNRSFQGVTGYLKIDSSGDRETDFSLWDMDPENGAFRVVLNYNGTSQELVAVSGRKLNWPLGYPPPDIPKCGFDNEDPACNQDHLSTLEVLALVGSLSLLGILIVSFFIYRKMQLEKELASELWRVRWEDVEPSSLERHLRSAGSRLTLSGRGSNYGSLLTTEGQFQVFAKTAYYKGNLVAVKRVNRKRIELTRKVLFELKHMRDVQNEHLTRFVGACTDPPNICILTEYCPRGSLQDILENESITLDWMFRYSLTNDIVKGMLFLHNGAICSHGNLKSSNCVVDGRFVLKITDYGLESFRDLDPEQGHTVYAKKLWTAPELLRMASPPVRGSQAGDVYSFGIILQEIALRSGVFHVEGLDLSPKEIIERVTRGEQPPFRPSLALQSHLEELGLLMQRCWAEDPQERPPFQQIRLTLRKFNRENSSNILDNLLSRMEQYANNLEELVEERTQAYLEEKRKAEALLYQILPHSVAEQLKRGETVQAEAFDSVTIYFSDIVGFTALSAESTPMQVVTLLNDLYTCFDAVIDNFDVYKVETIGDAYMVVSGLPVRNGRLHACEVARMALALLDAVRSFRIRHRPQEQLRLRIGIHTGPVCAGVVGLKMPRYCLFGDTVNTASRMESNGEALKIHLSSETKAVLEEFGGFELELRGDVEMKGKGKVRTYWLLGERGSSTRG

Turning to `CN1CC(=O)N/C1=N/C(=O)Nc1cccc(Cl)c1`, the Potency entry in assay [1], in assay [4] and in assay [5] was “inactive” each time. In addition, the compound was called inactive in assay [2] and in assay [3].

With `C=CCc1cccc(/C=N/NC(=O)CN2CCN(Cc3ccccc3)CC2)c1O`, the Potency was 10.5 µM (active) in assay [1], 26.4 µM (active) in assay [6] and 4.18 µM (active) in assay [7].

With `N=C(N)SCCc1ccc(CCSC(=N)N)cc1`, the Potency entry in assay [4] and in assay [5] was “inactive” throughout.

Consider `COc1cc(C(O)CO)ccc1OS(=O)(=O)O` (configuration not stated), for which the Potency entry in assay [4] and in assay [5] was “inactive” throughout.

`CCCCC#Cc1nc(NC)c2ncn([C@@H]3O[C@H](CO)[C@@H](O)[C@H]3O)c2n1`: in assay [4], the Potency entry is “inactive”.

For the compound `Nc1nc(Cl)nc2c1ncn2[C@@H]1O[C@H](CO)[C@@H](O)[C@H]1O`, the Potency entry in assay [4] and in assay [5] was “inactive” throughout.

In the case of `CN(C)C(N)=NCCC[C@H](N)C(=O)O`, the Potency entry in assay [4] and in assay [5] was “inactive” in each case.

Consider `C=CC(C)=C[C@@]1(C)SC(=O)C(C)=C1O`, for which the Potency entry in assay [4] and in assay [5] was “inactive” each time.

As to `Oc1ccc(C2CNCc3sccc32)cc1O` (configuration not stated), the Potency result in assay [4] and in assay [5] was “inactive” in each case.

In the case of `O=C(O)[C@@H]1C[C@@H](C(=O)O)N1`, the Potency result in assay [4] and in assay [5] was “inactive” throughout.

On to `C[N+](C)(C)CC(=O)[O-]`, for which the Potency result in assay [4] and in assay [5] was “inactive” in each case.

`N#C/C(=C\c1c[nH]c2ccccc12)C(=O)c1ccc(O)c(O)c1`: the Potency result in assay [4] and in assay [5] was “inactive” each time.

For `CNC(=O)[C@H]1O[C@@H](n2cnc3c(NCc4ccc(N)cc4)ncnc32)[C@H](O)[C@@H]1O`, the Potency result in assay [4] and in assay [5] was “inactive” throughout.

As for `CNc1ncnc2c1ncn2[C@@H]1O[C@H](CO)[C@@H](O)[C@H]1O`, the Potency entry in assay [4] and in assay [5] was “inactive” in each case.

On to `CC(=O)/C=C1\C(=O)N(C)c2ccccc21`, for which the Potency in assay [4] is 9.27 µM (active); in assay [5], 16.9 µM (active).

Regarding `CN(C)CCCO[C@@H]1[C@H]2OC(C)(C)O[C@H]2O[C@@H]1[C@H](O)CO`, the Potency result in assay [4] and in assay [5] was “inactive” in each case.

With `Oc1cc(O)cc(/C=C/c2ccc(O)c(O)c2)c1`, in assay [4], the Potency was 11.7 µM (active).

Turning to `NCC1OC(O[C@H]2[C@H](O)[C@@H](OC3C(O)C(N)CC(N)C3OC3OC(CO)C(O)C(O)C3N)O[C@@H]2CO)C(N)C(O)C1O` (some centres not stated), the Potency result in assay [4] and in assay [5] was “inactive” throughout.

In the case of `CSc1nc(N)c2ncn([C@@H]3O[C@H](COP(=O)(O)OP(=O)(O)OP(=O)(O)O)[C@@H](O)[C@H]3O)c2n1`, the Potency result in assay [4] and in assay [5] was “inactive” throughout.

As for `O=C1/C(=C/c2ccsc2)CC/C1=C\c1cccs1`, the Potency in assay [4] is 1.47 µM (active); in assay [5], 6.01 µM (active).

Turning to `O=C(O)c1cc([N+](=O)[O-])ccc1NCCCc1ccccc1`, the Potency entry in assay [4] and in assay [5] was “inactive” each time.

`O=[N+]([O-])c1ccc(CSc2ncnc3c2ncn3[C@@H]2O[C@H](CO)[C@@H](O)[C@H]2O)cc1`: the Potency entry in assay [4] and in assay [5] was “inactive” each time.

As for `CN1CCc2cc(O)c(O)cc2C(c2ccccc2)C1` (configuration not stated), the Potency result in assay [4] and in assay [5] was “inactive” throughout.

For `O=[N+]([O-])c1ccc2c(c1)S(=O)(=O)C=C2`, the results for the Potency in assay [4] and in assay [5] were 9.27 µM (active) and 10.7 µM (active), respectively.

With `CC(COc1ccc(/C=C/c2ccccc2)cc1)[N+](C)(C)C` (configuration not stated), the Potency entry in assay [4] and in assay [5] was “inactive” in each case.

For `CCN1/C(=C/C(C)=O)Sc2ccc(OC)cc21`, the Potency entry in assay [8], in assay [4] and in assay [5] was “inactive” throughout.

Consider `CC(C)ON([C@@H](C(=O)NO)C(C)C)S(=O)(=O)c1ccc(-c2ccccc2)cc1`, for which the Potency entry in assay [4] and in assay [5] was “inactive” throughout.

For `CCCn1c(=O)c2[nH]c(-c3ccc(OCC(=O)NCCN)cc3)nc2n(CCC)c1=O`, the Potency entry in assay [4] and in assay [5] was “inactive” throughout.

With `NC(=S)NCCC[C@H](N)C(=O)O`, the Potency entry in assay [4] and in assay [5] was “inactive” each time.

For `CCCCCCCCCCCCCCCC(=O)NCC(COP(=O)([O-])OCC[N+](C)(C)C)OCC` (configuration not stated), the Potency entry in assay [4] was “inactive”.

Consider `O=C(O)CC[C@@H](C(=O)O)N1C(=O)c2ccccc2C1=O`, for which the Potency result in assay [4] and in assay [5] was “inactive” throughout.

As for `Cc1ccc(C(=O)O[C@H](C(=O)O)[C@@H](OC(=O)c2ccc(C)cc2)C(=O)O)cc1` (tested in a mixture with another compound), the Potency entry in assay [4] was “inactive”.

For the compound `CC1OC1P(=O)(O)O` (configuration not stated), the Potency result in assay [4] and in assay [5] was “inactive” in each case.

For the compound `CCOC(=O)N1CCN(/[N+]([O-])=N/Oc2ccc([N+](=O)[O-])cc2[N+](=O)[O-])CC1`, in assay [4], the Potency is 5.21 µM (active).

With `O=C(Nc1cccc(C(=O)Nc2ccc(S(=O)(=O)O)c3cc(S(=O)(=O)O)cc(S(=O)(=O)O)c23)c1)Nc1cccc(C(=O)Nc2ccc(S(=O)(=O)O)c3cc(S(=O)(=O)O)cc(S(=O)(=O)O)c23)c1`, the Potency result in assay [4] and in assay [5] was “inactive” each time.

Consider `COc1cc2nc(N3CCN(C(=O)OCc4ccccc4)C(C(=O)NC(C)(C)C)C3)nc(N)c2cc1OC` (configuration not stated), for which the Potency entry in assay [4] is “inactive”.

With `OC[C@H]1O[C@@H](n2cnc3c(NC4CCCC4)ncnc32)[C@H](O)[C@@H]1O`, the Potency result in assay [4] and in assay [5] was “inactive” throughout.

For `CCCC1(C)C(C#N)(C#N)C1(C#N)C#N`, the Potency was 5.85 µM (active) in assay [4] and 8.49 µM (active) in assay [5].

`O=C(O)c1cc(=O)c2c(Cl)cc(Cl)cc2[nH]1`: the Potency entry in assay [4] and in assay [5] was “inactive” in each case.

For the origin of these results see PubChem BioAssay (NCATS).
